Source: PubChem BioAssay (NCATS)
Results filed as inconclusive are left out. Where a call stands in place of a potency, no number is given. Activity calls are given as the source filed them. Calls come from the whole dose curve; as a rule, active = well fitted inhibition curve with a large enough effect; inconclusive = small, poorly fitted or top-dose-only effect; inactive = flat fitted curve, though single readings scatter. Square brackets hold non-standard residues; d marks the D form. Peptide text beside a SMILES is read from it. Orn = NCCC[CH](N)C(=O)O

Key:
Test in all cases: qHTS profiling for inhibitors of Plasmodium falciparum proliferation (AID 504749); note: nearly all actives have a fitted effect of over 60% in size
Details in all cases: P. falciparum in erythrocytes, SYBR Green DNA, 72 h; series mostly up to 28.7 µM
7G8 = tested on: 7G8
Outline: (§1)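 SYBR Green fluorescence (ex 485 nm, em 535 nm) reports parasite DNA after 72 h compound exposure of infected red cells at 0.3% parasitemia, 2.5% hematocrit; signal normalized to 0.29 uM artemisinin and vehicle wells.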

AA1029 = tested on: AA1029
Outline: as §1

CP192 = tested on: CP192
Outline: as §1

CP194 = tested on: CP194
Outline: as §1

CP203 = tested on: CP203
Outline: as §1

CP217 = tested on: CP217
Outline: as §1

CP237 = tested on: CP237
Outline: as §1

CP266 = tested on: CP266
Outline: as §1

CP268 = tested on: CP268
Outline: as §1

CP269 = tested on: CP269
Outline: as §1

CP291 = tested on: CP291
Outline: as §1

CP315 = tested on: CP315
Outline: as §1

CP329 = tested on: CP329
Outline: as §1

DIV30 = tested on: DIV30
Outline: as §1

HB3 = tested on: HB3
Outline: as §1

JCK = tested on: JCK
Outline: as §1

P94_40 = tested on: P94_40
Outline: as §1

PC15 = tested on: PC15
Outline: as §1

PC26 = tested on: PC26
Outline: as §1

TAB109 = tested on: TAB109
Outline: as §1
Potency is the fitted concentration of half-maximal effect.

With `CC(=O)OCC(=O)[C@@]1(O)CCC2C3CCC4=CC(=O)CC[C@]4(C)C3=CC[C@@]21C` (some centres undefined) the Potency (7G8) was “inactive”, the Potency (AA1029) was “inactive” and the Potency (CP192) was “inactive”. The Potency (CP194) was “inactive”, the Potency (CP203) was “inactive” and the Potency (CP217) was “inactive”. For the same compound, the Potency (CP237) was “inactive”, the Potency (CP266) was “inactive” and the Potency (CP268) was “inactive”. For the same compound, the Potency (CP269) was “inactive”, the Potency (CP291) was “inactive” and the Potency (CP315) was “inactive”. The Potency (CP329) was “inactive”, the Potency (DIV30) was “inactive” and the Potency (HB3) was “inactive”. For the same compound, the Potency (JCK) was “inactive”, the Potency (P94_40) was “inactive” and the Potency (PC15) was “inactive”. For the same compound, the Potency (PC26) was “inactive” and the Potency (TAB109) was “inactive”.

For `O=C1/C(=C\c2cccs2)CCC/C1=C/c1cccs1`, the Potency (AA1029) was “inactive”, the Potency (CP192) was “inactive” and the Potency (CP194) was “inactive”. For the same compound, the Potency (CP203) was “inactive”, the Potency (CP217) was “inactive” and the Potency (CP237) was “inactive”. The Potency (CP266) was “inactive”, the Potency (CP268) was “inactive” and the Potency (CP269) was “inactive”. The Potency (CP291) was “inactive”, the Potency (CP315) was “inactive” and the Potency (CP329) was “inactive”. The Potency (DIV30) was “inactive”, the Potency (HB3) was “inactive” and the Potency (JCK) was “inactive”. The Potency (P94_40) was “inactive”, the Potency (PC15) was “inactive” and the Potency (PC26) was “inactive”. The Potency (TAB109) was “inactive”.

With `C=CC1=C(C(=O)O)N2C(=O)[C@@H](NC(=O)C(N=O)c3csc(N)n3)[C@H]2SC1` (some centres undefined) the Potency (7G8) was “inactive”, the Potency (AA1029) was “inactive” and the Potency (CP192) was “inactive”. The Potency (CP194) was “inactive”, the Potency (CP203) was “inactive” and the Potency (CP217) was “inactive”. For the same compound, the Potency (CP237) was “inactive”, the Potency (CP266) was “inactive” and the Potency (CP268) was “inactive”. The Potency (CP269) was “inactive”, the Potency (CP291) was “inactive” and the Potency (CP315) was “inactive”. The Potency (CP329) was “inactive”, the Potency (DIV30) was “inactive” and the Potency (HB3) was “inactive”. The Potency (JCK) was “inactive”, the Potency (P94_40) was “inactive” and the Potency (PC15) was “inactive”. The Potency (PC26) was “inactive” and the Potency (TAB109) was “inactive”.

With `CC(C)CC1NC(=O)C(CCCN)NC(=O)C(C(C)C)NC(=O)C2CCCN2C(=O)C(Cc2ccccc2)NC(=O)C(CC(C)C)NC(=O)C(CCCN)NC(=O)C(C(C)C)NC(=O)C2CCCN2C(=O)C(Cc2ccccc2)NC1=O` (centres undefined) (cyclo(FPV[Orn]LFPV[Orn]L); configuration not given here) the Potency (7G8) was 0.3 nM (active), the Potency (AA1029) was 0.9 nM (active) and the Potency (CP192) was 1.7 nM (active). For the same compound, the Potency (CP194) was 1.3 nM (active), the Potency (CP203) was 1.3 nM (active) and the Potency (CP217) was 2.2 nM (active). For the same compound, the Potency (CP237) was 0.9 nM (active), the Potency (CP266) was 1.9 nM (active) and the Potency (CP268) was 13.5 nM (active). For the same compound, the Potency (CP269) was 1.3 nM (active), the Potency (CP291) was 0.4 nM (active) and the Potency (CP315) was 1.7 nM (active). The Potency (CP329) was 1.9 nM (active), the Potency (DIV30) was 0.4 nM (active) and the Potency (HB3) was 3.5 nM (active). For the same compound, the Potency (JCK) was 56.2 nM (active), the Potency (P94_40) was 0.4 nM (active) and the Potency (PC15) was 5.6 nM (active). The Potency (PC26) was 1.1 nM (active) and the Potency (TAB109) was 1.1 nM (active).

For `CCC(C)C1NC(=O)C(Cc2ccc(O)cc2)NC(=O)C(N)CSSCC(C(=O)N2CCCC2C(=O)NC(CC(C)C)C(=O)NCC(N)=O)NC(=O)C(CC(N)=O)NC(=O)C(CCC(N)=O)NC1=O` (centres undefined), the Potency (7G8) was “inactive”, the Potency (AA1029) was “inactive” and the Potency (CP192) was “inactive”. The Potency (CP194) was “inactive”, the Potency (CP203) was “inactive” and the Potency (CP217) was “inactive”. For the same compound, the Potency (CP237) was “inactive”, the Potency (CP266) was “inactive” and the Potency (CP268) was “inactive”. For the same compound, the Potency (CP269) was “inactive”, the Potency (CP291) was “inactive” and the Potency (CP315) was “inactive”. For the same compound, the Potency (CP329) was “inactive”, the Potency (DIV30) was “inactive” and the Potency (HB3) was “inactive”. The Potency (JCK) was “inactive”, the Potency (P94_40) was “inactive” and the Potency (PC15) was “inactive”. The Potency (PC26) was “inactive” and the Potency (TAB109) was “inactive”.

In the case of `NC(=O)CCC1NC(=O)C(Cc2ccccc2)NC(=O)C(Cc2ccc(O)cc2)NC(=O)CCSSCC(C(=O)N2CCCC2C(=O)NC(CCCN=C(N)N)C(=O)NCC(N)=O)NC(=O)C(CC(N)=O)NC1=O` (centres undefined), the Potency (7G8) is reported as “inactive”, the Potency (AA1029) is reported as “inactive” and the Potency (CP192) is reported as “inactive”. For the same compound, the Potency (CP194) was “inactive”, the Potency (CP203) was “inactive” and the Potency (CP217) was “inactive”. For the same compound, the Potency (CP237) was “inactive”, the Potency (CP266) was “inactive” and the Potency (CP268) was “inactive”. For the same compound, the Potency (CP269) was “inactive”, the Potency (CP291) was “inactive” and the Potency (CP315) was “inactive”. For the same compound, the Potency (CP329) was “inactive”, the Potency (DIV30) was “inactive” and the Potency (HB3) was “inactive”. For the same compound, the Potency (JCK) was “inactive”, the Potency (P94_40) was “inactive” and the Potency (PC15) was “inactive”. The Potency (PC26) was “inactive” and the Potency (TAB109) was “inactive”.

In the case of `CC1(C)C(/C=C/C=C/C=C/C=C2\N(CCCCS(=O)(=O)O)c3ccc4ccccc4c3C2(C)C)=[N+](CCCCS(=O)(=O)[O-])c2ccc3ccccc3c21`, the Potency (7G8) is reported as “inactive”, the Potency (AA1029) is reported as “inactive” and the Potency (CP192) is reported as “inactive”. For the same compound, the Potency (CP194) was “inactive”, the Potency (CP203) was “inactive” and the Potency (CP237) was “inactive”. For the same compound, the Potency (CP266) was “inactive”, the Potency (CP268) was “inactive” and the Potency (CP269) was “inactive”. For the same compound, the Potency (CP291) was “inactive”, the Potency (CP315) was “inactive” and the Potency (CP329) was “inactive”. For the same compound, the Potency (DIV30) was “inactive”, the Potency (HB3) was “inactive” and the Potency (JCK) was “inactive”. For the same compound, the Potency (P94_40) was “inactive”, the Potency (PC15) was “inactive” and the Potency (PC26) was “inactive”. The Potency (TAB109) was “inactive”.

`COc1ccc(-c2nc3ccc(C4=C(C)CC(=O)NN4)cc3[nH]2)cc1` was tested, and the Potency (7G8) was 8910 nM (active), the Potency (AA1029) was “inactive” and the Potency (CP192) was “inactive”. For the same compound, the Potency (CP217) was “inactive”, the Potency (CP266) was “inactive” and the Potency (CP291) was “inactive”. For the same compound, the Potency (CP315) was “inactive”, the Potency (CP329) was “inactive” and the Potency (HB3) was “inactive”. For the same compound, the Potency (JCK) was “inactive”, the Potency (P94_40) was “inactive” and the Potency (PC15) was “inactive”.

`O=C(O)c1ccccc1-c1c2cc(Br)c(=O)c(Br)c-2oc2c(Br)c(O)c(Br)cc12` was tested, and the Potency (7G8) was “inactive”, the Potency (AA1029) was “inactive” and the Potency (CP192) was “inactive”. For the same compound, the Potency (CP194) was “inactive”, the Potency (CP203) was “inactive” and the Potency (CP217) was “inactive”. For the same compound, the Potency (CP237) was “inactive”, the Potency (CP268) was “inactive” and the Potency (CP269) was “inactive”. For the same compound, the Potency (CP291) was “inactive”, the Potency (CP315) was “inactive” and the Potency (CP329) was “inactive”. The Potency (DIV30) was “inactive”, the Potency (HB3) was “inactive” and the Potency (JCK) was “inactive”. The Potency (P94_40) was “inactive”, the Potency (PC15) was “inactive” and the Potency (PC26) was “inactive”. For the same compound, the Potency (TAB109) was “inactive”.
